# Screening results (PubChem)
# HCMV inh: inhibitors of human cytomegalovirus | 410,000 tested, 4.5% active | HFF cells, HCMV-luciferase reporter, 72 h; hits give low values | activity change, negative = inhibition, % at 57.5 µM; in the data active = activity change below about -60%; inconclusive = no clear call, values can overlap the other calls; inactive = above about -39%
#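 HFF cells seeded 16 h at 37C, treated with compounds, infected with luciferase-reporter HCMV at MOI 1 PFU/cell; luciferase read at 72 h post infection, normalized to buffer-only and Salinomycin controls.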
# Lassa entry inh: blocks Lassa virus binding to or entry into cells; Lassa virus pseudotype entry inhibition, cell reporter; 300,000 tested, 1.2% active; AID 540256; Potency, µM (series often up to 37.9 µM), for the others: at the top dose activity change, negative = inhibition, most hits filed as inhibitors; calls by dose curve; tested in HEK293 cells; note: potency is the fitted concentration of half-maximal effect; nearly all actives have a fitted effect of over 50% in size
# Vaccinia mCherry: vaccinia inhibition (mCherry reporter) | Potency, µM (doses to about 36.5 µM), without a hit: at the highest dose activity change, negative = inhibition, actives largely listed as inhibitors | 310,000 tested, 0.63% active | Vaccinia virus mCherry reporter infection, fluorescence; calls by dose curve; tested in A549 cells; note: potency is the fitted concentration of half-maximal effect; nearly all actives have a fitted effect of over 35% in size
# FMDV inh: foot and mouth disease virus antiviral activity. Potency, µM (series often up to 57.9 µM), for inactives: top-dose activity change, negative = inhibition, actives largely listed as inhibitors. AID 1159524. 410,000 tested, 1.2% active. FMDV antiviral cell-based qHTS; calls by dose curve; tested in HEK293T cells; note: read-out not given here; potency is the fitted concentration of half-maximal effect; nearly all actives have a fitted effect of over 45% in size
# Vaccinia Venus: inhibitors of vaccinia virus (Venus reporter); Vaccinia virus Venus reporter expression, fluorescence; Potency, µM (titrated, usually from 36.5 µM), for inactives: at the top dose activity change, negative = inhibition, hits mostly inhibitors; 330,000 tested, 0.46% active; calls by dose curve; tested in A549 cells; note: potency is the fitted concentration of half-maximal effect; nearly all actives have a fitted effect of over 30% in size
# MARV entry inh: inhibitors of Marburg virus binding or cell entry. Marburg virus pseudotyped entry inhibition, cell reporter. Potency, µM (series often up to 37.8 µM), for the others: at the top dose activity change, negative = inhibition, hits mostly inhibitors. 300,000 tested, 1.8% active. AID 540276; calls by dose curve; tested in HEK293 cells; note: potency is the fitted concentration of half-maximal effect
# * hit, by the source's call; i = inactive; ? = inconclusive; . = not tested or not shown; ! = not confirmed by another sample; [ ] = remark or other dose. Rows were chosen to be rich in hits. Some 6.5% of all compounds tested hit in one or more screens of this group. % is set by controls: 0 for no effect and ±100 for the full control effect.
SMILES,HCMV inh,Lassa entry inh,Vaccinia mCherry,FMDV inh,Vaccinia Venus,MARV entry inh
CCOC(=O)c1c(NC(=O)COC(=O)CCCOc2ccc(OC)cc2)sc(C(=O)NC)c1C,7,-10%,-6%,-14%,-12%,0%
CCOC(=O)c1c(CC(C)C)csc1NC(=O)COC(=O)c1ccc(O)cc1,-19,?,-8%,35µM*,-2%,-2%
O=C(CN1C(=O)CCC1=O)c1ccc(-c2ccccc2)cc1,-28,?,i,22%,-10%,?
CCC(Cc1ccccc1)NC(=O)Cn1ncc2c3ccccc3n(Cc3ccccc3)c2c1=O (stereo unspecified),-99*,?,?,0%,-16%,2%[46.1 µM]
Cc1cc(Br)ccc1NC(=O)CN(C)C(=O)C1=COCCO1,0,.,.,4%,.,.
CCCOc1ccc(C(=O)NCCN2CCOCC2)cc1,12,7%,i,6%,-18%,16%
CNC(C)C(=O)NC(C(=O)NC(C)C(=O)Nc1cccc2ccccc12)C(C)C (stereo unspecified),27,.,4%,-21%,-1%,.
CCCc1cnc2c(c1SCC(=O)Nc1ccc([N+](=O)[O-])cc1)c(=O)n(C)c(=O)n2C,2,?,-11%,16µM*,?,.
CO[C@H]1[C@H](NC(=O)c2ccncc2)c2ccccc2C12CCN(C(=O)c1ccoc1)CC2,.,.,-6%,-9%,6%,.
Cc1cccc(C)c1NC(=O)c1nc2ccc([N+](=O)[O-])cc2nc1-c1ccccc1,42,.,.,.,.,.
O=C(Nc1ccc(N2CCN(C(=O)c3ccccc3)CC2)cc1)c1cc([N+](=O)[O-])ccc1N1CCOCC1,9,6%,i,-23%,-19%,0.63µM*
Cc1onc(-c2ccccc2)c1C(=O)Nc1ccc(Cl)c(S(=O)(=O)N2CCOCC2)c1,-103*,.,.,?,.,.
O=Cc1ccnc2ccccc12,.,.,-17%,.,-5%,.
COc1ccc2[nH]c3nc(SCc4nnc(-c5ccccc5)o4)nnc3c2c1,-94*,?,.,-13%,.,-25%
COc1cccc(COC(=O)c2nn(-c3ccccc3)nc2N)c1,-25,?,-2%,25µM*!,-19%,?
C=CCN=C1NC(c2cccc(C(F)(F)F)c2)C(C(=O)OC)=C(C)N1Cc1ccccc1 (stereo unspecified),.,?,.,.,.,-25%[14.2 µM]
O=S(=O)(c1cccc(-c2csc(-c3cccnc3)n2)c1)N1CCCCC1,-69*,-26%,.,-26%,.,-14%
Cc1ccc(Nc2nc(C)c(NC(=O)c3ccc(C)cc3)c(Nc3ccc(C)cc3)n2)cc1,-63*,-21%[46.1 µM],-20%,-26%,-13%,?
Nc1c(-c2nc(-c3cccs3)no2)nnn1-c1cccc(F)c1,72,-4%[46.1 µM],-6%,26%,-5%,.
O=C(C(=O)N1CCN(c2ccccc2)CC1)c1cccc(Br)c1,14,.,?,-15%,-16%,.
Cc1ccccc1C(=O)NC(CC(C)C)C(=O)Nc1ccc(F)c([N+](=O)[O-])c1 (stereo unspecified),-104*,?,-16%,-16%,-14%,?
CCOC(=O)/C=C/[C@H](CCc1ccccc1)NC(=O)C(F)(F)F,-19,.,.,.,.,.
COc1cccc(/C=C/c2nccc3ccccc23)c1OC,.,.,-20%,.,-17%,.
Clc1cccc(-n2ncc3c(NC4CCCCC4)ncnc32)c1,52,?,-28%,-1%,-20%,.
CCCCCCCCCCOC(=O)Cn1c(COc2ccccc2OC)[n+](C)c2ccccc21,?,?,?,?,14µM*,2.5µM*
SMILES,HCMV inh,Lassa entry inh,Vaccinia mCherry,FMDV inh,Vaccinia Venus,MARV entry inh
O=C(Nc1cccc(S(=O)(=O)NC2=NCCC2)c1)c1ccccc1,-31,2%,-6%,10%,-18%,27%
Cc1cc(C)cc(NC(=O)Nc2ccccc2OCc2cc(=O)n3ccccc3n2)c1,30,11%[46.1 µM],-6%,35%,-22%,.
O=C(Nc1cccc(Cl)c1)c1ccc(NCCCN2CCOCC2)c([N+](=O)[O-])c1,?,?,-15%[1.46 µM],?,?,10µM*
Cc1cccc(NC(c2cccc(Cl)c2)c2ccc3cccnc3c2O)n1 (stereo unspecified),-98*,10µM*,?,-12%,?,?
O=C(N/N=C/c1ccccc1O)C1CC(=O)N(c2ccc(F)cc2)C1 (stereo unspecified),17,?,14µM*,6%,?,?
CCC(C(=O)Nc1ccc(C(=O)OC)cc1)n1c(=O)c(-c2ccccc2NC(C)=O)nc2ccccc21 (stereo unspecified),-35,0%[46.1 µM],i,-12%,-16%,-2%[46.1 µM]
O=C(CN1CCOCC1)Nc1ccccc1Sc1ccccc1,-14,17%[46.1 µM],i,0%,-9%,16%[46.1 µM]
CCCCOC(=O)Nc1ccc(N2CCOCC2)cc1,52,12%,.,56%,.,?
CC1(C(=O)O)CCN1C(=O)c1ccccc1F (stereo unspecified),-1,.,23%,5µM*,-8%,.
Cc1nc2nc(-c3ccccc3)cn2nc1C,104,12µM*,-12%,.,-19%,?
CCc1ccc(S(=O)(=O)N(C(=O)c2ccncc2)c2ccc3oc(C)c(C(=O)OC)c3c2)cc1,-64*,?,-21%[7.34 µM],-5%,-21%[7.34 µM],?
COC(=O)[C@H]1[C@H](CO)[C@H]2Cn3c(cccc3=O)[C@@H]1N2CC1CC1,-10,.,.,.,.,.
CC(=O)Nc1ccc(NS(=O)(=O)c2ccc3c(c2)CC(C)N3C(=O)C2CCC2)cc1 (stereo unspecified),-5,?,-20%,-23%,-11%,.
C[C@H](Cc1ccc(O)c(O)c1)[C@@H](C)Cc1ccc(O)c(O)c1,.,?,-17%,-27%,-22%,14µM*
NS(=O)(=O)c1ccc(CCNC(=O)CN2CCC(Cc3ccccc3)CC2)cc1,-76*,-16%[46.1 µM],-7%,-30%,-17%,?
COc1cc(NC(=O)c2c(-c3ccc(C)cc3)nnc3ccccc23)cc(OC)c1OC,0,?,-27%,24%,-19%,.
COCCNC(=O)C(=O)Nc1ccc2c(c1)N(S(=O)(=O)c1cccs1)CCC2,-1,1.8µM*,-15%,0%,?,?
O=C(CSc1nc2ccccc2n1CC(=O)N1CCOCC1)N1CCCC1,1,-17%,-7%,-21%,-3%,?
CCC(=O)Nc1nc2ccccc2n1Cc1ccccc1,-92*,?,.,0%,.,?
COCc1c(C(=O)N2CCN(C3CCCC3)CC2)cnn1-c1ncc2c(n1)-c1ccccc1CCC2,.,.,-22%,-8%,-1%,.
Cc1ccc(NC(=O)Nc2cccc([N+](=O)[O-])c2)cc1F,-100*,?,?,-2%,?,?
CC(C)(C)C(=O)Nc1cccc(-c2nc3ccccc3[nH]2)c1,-15,0%,.,-12%,-20%,-9%
CCOc1ccc(OCCC(=O)N(CC)CC(=O)NCc2cccs2)cc1,-28,.,.,6%,.,.
CC(C)C[C@@H](CN1CCC[C@@H]1CN1C(=S)NC[C@@H]1Cc1ccc(O)cc1)N1C[C@H](Cc2ccc(O)cc2)N(CC2CCCCCC2)C1=S,-100*,.,?,?,?,.
CCOc1ccc(CCNC(=O)c2cnc3sc(N(CC)CC)nn3c2=O)cc1OCC,-6,1%[46.1 µM],i,0%,-12%,.
